# In paper PMC7862700, “An all-to-all approach to the identification of sequence-specific readers for epigenetic DNA modifications on cytosine”:
# Experiments:
# Experiment in all cases: DAPPL (digital affinity profiling via proximity ligation, sequencing); 10 mM Tris-HCl pH 7.5, 50 mM NaCl, 1 mM DTT, 4% glycerol, room temperature, 30 min; GST-TFs on glutathione beads, 16-mer random dsDNA library, 0.1% formaldehyde crosslink after washing; high values mean tight binding
# FLI1 = target: T1, FLI1 (Homo sapiens, UniProt Q01543 1-452); settings: protein: recombinant; tags: N-terminal GST; dsDNA, one strand shown
# T1 sequence: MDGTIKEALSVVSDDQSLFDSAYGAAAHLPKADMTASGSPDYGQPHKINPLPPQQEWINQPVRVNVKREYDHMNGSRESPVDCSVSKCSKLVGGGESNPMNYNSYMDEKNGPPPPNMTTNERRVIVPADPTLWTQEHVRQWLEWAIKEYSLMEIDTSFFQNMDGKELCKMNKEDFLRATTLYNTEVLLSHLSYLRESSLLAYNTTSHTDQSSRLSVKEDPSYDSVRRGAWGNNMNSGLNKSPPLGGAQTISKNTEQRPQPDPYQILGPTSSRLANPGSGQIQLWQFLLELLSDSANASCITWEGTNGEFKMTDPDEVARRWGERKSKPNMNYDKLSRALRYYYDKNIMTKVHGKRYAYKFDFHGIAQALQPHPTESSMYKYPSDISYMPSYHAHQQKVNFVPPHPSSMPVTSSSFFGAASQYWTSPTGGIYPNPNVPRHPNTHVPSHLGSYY
# Outline: (§1)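 A tag-only sample was pooled with DNA-barcoded human transcription factors that had been expressed in yeast as GST fusions and captured on glutathione beads. The pools were incubated for 30 min at room temperature with 200 nmole of a random double-stranded 16-mer DNA library in Tris/NaCl/DTT/glycerol buffer, then washed, crosslinked with 0.1% formaldehyde, proximity-ligated (BsaI/T4 ligase, 1 h, 37 °C), PCR-amplified and sequenced on an Illumina NextSeq500. Binding signal is each hexamer's read frequency for a factor divided by its frequency for the tag-only sample.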
# ELK1 = target: T2, ELK1 (Homo sapiens, UniProt P19419 1-428); settings: protein: recombinant; tags: N-terminal GST; dsDNA, one strand shown
# T2 sequence: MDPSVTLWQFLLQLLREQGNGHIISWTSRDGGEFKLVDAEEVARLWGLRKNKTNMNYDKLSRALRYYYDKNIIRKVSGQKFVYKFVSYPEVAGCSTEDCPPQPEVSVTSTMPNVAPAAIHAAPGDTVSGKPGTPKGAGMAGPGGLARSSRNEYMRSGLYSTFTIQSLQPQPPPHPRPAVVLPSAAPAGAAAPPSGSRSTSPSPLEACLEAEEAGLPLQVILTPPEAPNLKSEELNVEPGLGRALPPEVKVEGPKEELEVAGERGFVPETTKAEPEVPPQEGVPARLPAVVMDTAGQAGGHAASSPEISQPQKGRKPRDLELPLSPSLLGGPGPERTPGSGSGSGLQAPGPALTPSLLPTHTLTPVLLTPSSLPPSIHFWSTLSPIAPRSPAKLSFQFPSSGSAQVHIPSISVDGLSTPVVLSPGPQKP
# Outline: as §1
# GABPA = target: T3, GABPA (Homo sapiens, UniProt Q06546 1-454); settings: protein: recombinant; tags: N-terminal GST; dsDNA, one strand shown
# T3 sequence: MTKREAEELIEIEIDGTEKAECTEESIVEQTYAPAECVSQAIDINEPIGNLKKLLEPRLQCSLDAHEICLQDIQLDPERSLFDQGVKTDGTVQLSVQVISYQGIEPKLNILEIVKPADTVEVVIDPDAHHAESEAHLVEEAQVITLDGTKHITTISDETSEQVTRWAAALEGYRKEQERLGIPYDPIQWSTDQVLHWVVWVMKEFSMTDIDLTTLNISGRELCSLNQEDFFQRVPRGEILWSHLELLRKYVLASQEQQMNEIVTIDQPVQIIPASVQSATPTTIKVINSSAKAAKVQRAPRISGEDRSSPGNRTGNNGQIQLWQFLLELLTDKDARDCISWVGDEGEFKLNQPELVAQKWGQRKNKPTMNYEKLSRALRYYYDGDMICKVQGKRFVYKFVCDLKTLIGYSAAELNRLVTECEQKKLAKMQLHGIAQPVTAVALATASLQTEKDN
# Outline: as §1
# ERG = target: T4, ERG (Homo sapiens, UniProt P11308 1-479); settings: protein: recombinant; tags: N-terminal GST; dsDNA, one strand shown
# T4 sequence: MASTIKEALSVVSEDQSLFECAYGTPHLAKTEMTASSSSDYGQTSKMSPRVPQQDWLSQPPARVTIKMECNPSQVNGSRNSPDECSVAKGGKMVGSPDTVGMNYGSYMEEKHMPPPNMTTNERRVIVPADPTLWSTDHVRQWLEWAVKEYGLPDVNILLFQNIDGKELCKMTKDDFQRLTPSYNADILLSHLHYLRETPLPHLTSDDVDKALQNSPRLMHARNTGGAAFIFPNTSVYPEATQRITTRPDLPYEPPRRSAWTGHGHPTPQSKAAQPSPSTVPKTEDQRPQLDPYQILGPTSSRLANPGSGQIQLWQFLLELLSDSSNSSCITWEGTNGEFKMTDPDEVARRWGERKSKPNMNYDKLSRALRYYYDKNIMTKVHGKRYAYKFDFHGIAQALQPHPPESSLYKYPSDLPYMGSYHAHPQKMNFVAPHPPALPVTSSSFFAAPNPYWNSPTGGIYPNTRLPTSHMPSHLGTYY
# Outline: as §1
# ELF1 = ELF1 (Homo sapiens, UniProt P32519 1-619); settings: protein: recombinant; tags: N-terminal GST; dsDNA, one strand shown
# ELF1, sequence (P32519 whole entry): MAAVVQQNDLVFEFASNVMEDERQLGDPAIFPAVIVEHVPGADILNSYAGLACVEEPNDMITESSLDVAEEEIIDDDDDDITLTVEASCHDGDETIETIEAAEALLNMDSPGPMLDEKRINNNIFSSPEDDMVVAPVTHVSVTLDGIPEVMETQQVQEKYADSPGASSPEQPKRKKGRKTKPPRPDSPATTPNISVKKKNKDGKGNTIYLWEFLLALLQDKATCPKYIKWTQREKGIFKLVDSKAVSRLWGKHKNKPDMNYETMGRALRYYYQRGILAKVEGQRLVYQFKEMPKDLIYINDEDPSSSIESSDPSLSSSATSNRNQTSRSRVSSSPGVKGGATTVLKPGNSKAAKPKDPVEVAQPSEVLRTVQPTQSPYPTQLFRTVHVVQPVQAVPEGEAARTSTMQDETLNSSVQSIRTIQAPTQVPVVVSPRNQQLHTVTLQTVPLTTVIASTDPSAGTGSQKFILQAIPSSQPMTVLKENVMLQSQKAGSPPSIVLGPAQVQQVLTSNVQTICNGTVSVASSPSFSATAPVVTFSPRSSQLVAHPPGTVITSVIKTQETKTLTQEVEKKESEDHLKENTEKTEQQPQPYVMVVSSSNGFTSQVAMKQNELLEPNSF
# Outline: as §1
# EHF = target: T5, EHF (Homo sapiens, UniProt Q9NZC4 1-300); settings: protein: recombinant; tags: N-terminal GST; dsDNA, one strand shown
# T5 sequence: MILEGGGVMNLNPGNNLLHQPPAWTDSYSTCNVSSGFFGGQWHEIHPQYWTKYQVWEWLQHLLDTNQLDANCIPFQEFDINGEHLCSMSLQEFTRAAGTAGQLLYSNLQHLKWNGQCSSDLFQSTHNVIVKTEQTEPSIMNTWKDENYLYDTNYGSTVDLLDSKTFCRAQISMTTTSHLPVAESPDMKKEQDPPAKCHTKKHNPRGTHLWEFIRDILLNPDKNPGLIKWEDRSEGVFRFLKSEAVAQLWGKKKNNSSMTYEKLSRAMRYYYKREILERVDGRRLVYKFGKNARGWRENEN
# Outline: as §1
# SPI1 = SPI1 (Homo sapiens, UniProt P17947 1-270); settings: protein: recombinant; tags: N-terminal GST; dsDNA, one strand shown
# Outline: as §1
# SPIB = SPIB (Homo sapiens, UniProt Q01892 1-262); settings: protein: recombinant; tags: N-terminal GST; dsDNA, one strand shown
# SPIB, sequence (Q01892 whole entry): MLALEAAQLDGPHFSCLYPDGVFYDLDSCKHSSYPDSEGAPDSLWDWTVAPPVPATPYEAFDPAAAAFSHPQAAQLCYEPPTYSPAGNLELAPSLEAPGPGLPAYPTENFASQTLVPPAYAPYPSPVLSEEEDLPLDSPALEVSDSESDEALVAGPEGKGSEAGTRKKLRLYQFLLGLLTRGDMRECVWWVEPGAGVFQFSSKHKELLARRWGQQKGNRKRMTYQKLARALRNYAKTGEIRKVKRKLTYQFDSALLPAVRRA
# Outline: as §1
# ELK3 = target: T6, ELK3 (Homo sapiens, UniProt P41970 1-407); settings: protein: recombinant; tags: N-terminal GST; dsDNA, one strand shown
# T6 sequence: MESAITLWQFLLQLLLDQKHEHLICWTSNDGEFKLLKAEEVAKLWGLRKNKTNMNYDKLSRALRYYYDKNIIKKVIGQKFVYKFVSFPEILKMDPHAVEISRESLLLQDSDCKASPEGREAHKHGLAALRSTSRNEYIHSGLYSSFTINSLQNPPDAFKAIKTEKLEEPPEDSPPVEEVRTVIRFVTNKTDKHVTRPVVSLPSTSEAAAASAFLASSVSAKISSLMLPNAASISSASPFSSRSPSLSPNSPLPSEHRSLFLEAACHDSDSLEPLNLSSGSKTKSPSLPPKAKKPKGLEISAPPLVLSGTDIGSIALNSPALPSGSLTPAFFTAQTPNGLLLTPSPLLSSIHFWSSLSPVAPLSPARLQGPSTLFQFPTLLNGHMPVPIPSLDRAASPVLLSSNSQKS
# Outline: as §1
# FEV = target: T7, FEV (Homo sapiens, UniProt Q99581 1-238); settings: protein: recombinant; tags: N-terminal GST; dsDNA, one strand shown
# T7 sequence: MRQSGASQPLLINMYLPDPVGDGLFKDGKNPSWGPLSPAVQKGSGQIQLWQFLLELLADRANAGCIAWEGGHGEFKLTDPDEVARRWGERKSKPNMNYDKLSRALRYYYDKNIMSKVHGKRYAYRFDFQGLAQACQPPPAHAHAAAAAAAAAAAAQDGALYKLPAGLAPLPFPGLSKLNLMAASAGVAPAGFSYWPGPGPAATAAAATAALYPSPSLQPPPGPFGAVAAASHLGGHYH
# Outline: as §1
# ETV5 = ETV5 (Homo sapiens, UniProt P41161 1-510); settings: protein: recombinant; tags: N-terminal GST; dsDNA, one strand shown
# ETV5, sequence (P41161 whole entry): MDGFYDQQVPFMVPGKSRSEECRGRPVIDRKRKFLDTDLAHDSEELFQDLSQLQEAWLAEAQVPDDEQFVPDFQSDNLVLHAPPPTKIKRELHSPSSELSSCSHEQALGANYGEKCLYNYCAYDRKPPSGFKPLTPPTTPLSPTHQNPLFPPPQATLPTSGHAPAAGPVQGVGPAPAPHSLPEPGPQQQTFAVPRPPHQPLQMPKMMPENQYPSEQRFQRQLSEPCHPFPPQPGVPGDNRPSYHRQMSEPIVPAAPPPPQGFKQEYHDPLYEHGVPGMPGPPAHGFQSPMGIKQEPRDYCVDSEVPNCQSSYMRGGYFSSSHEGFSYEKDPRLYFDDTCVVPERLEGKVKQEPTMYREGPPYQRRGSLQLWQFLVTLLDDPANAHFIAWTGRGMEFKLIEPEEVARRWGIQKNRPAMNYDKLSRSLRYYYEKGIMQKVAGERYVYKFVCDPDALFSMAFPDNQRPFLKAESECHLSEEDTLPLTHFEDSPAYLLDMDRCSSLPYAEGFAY
# Outline: as §1
# HSF1 = HSF1 (Homo sapiens, UniProt Q00613 1-529); settings: protein: recombinant; tags: N-terminal GST; chain copies: 3; dsDNA, one strand shown
# HSF1, sequence (Q00613 whole entry): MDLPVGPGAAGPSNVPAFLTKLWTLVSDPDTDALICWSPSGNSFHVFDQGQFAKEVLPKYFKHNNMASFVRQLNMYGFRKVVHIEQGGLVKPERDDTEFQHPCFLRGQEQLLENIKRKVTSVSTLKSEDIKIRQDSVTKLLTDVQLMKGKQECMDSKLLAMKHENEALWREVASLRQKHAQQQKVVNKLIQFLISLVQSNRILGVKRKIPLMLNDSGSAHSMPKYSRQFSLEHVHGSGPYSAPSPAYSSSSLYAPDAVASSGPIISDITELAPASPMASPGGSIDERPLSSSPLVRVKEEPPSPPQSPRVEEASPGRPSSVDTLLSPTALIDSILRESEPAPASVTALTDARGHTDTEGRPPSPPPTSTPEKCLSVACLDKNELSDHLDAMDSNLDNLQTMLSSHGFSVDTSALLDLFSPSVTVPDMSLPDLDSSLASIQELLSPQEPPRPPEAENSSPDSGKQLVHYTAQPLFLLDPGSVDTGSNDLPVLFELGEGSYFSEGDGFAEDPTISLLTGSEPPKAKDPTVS
# Outline: as §1
# SPIC = target: T8, SPIC (Homo sapiens, UniProt Q8N5J4 1-248); settings: protein: recombinant; tags: N-terminal GST; dsDNA, one strand shown
# T8 sequence: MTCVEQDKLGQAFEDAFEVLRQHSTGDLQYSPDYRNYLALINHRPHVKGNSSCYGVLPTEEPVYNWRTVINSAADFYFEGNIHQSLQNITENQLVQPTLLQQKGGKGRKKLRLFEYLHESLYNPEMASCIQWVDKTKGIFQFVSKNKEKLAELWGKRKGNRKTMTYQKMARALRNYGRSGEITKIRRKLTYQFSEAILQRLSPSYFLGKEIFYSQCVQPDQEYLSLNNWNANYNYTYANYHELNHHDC
# Outline: as §1
# ELF4 = ELF4 (Homo sapiens, UniProt Q99607 1-663); settings: protein: recombinant; tags: N-terminal GST; dsDNA, one strand shown
# ELF4, sequence (Q99607 whole entry): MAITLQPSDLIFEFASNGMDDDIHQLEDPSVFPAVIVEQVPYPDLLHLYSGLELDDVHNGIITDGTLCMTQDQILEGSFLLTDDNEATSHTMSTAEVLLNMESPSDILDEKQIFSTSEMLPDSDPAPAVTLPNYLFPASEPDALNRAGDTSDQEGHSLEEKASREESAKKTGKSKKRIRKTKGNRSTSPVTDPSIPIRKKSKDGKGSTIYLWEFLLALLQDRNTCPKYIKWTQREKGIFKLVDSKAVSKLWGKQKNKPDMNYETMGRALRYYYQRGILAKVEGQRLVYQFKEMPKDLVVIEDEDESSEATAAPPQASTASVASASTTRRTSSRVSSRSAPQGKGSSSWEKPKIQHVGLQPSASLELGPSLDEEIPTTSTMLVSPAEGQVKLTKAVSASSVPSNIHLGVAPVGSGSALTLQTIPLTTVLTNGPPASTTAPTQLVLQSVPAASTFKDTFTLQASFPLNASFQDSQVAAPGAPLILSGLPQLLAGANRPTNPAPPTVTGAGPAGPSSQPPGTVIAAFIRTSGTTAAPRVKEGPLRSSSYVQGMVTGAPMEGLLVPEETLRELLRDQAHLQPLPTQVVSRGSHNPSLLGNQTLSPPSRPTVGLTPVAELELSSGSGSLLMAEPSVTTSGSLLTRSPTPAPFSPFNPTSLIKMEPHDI
# Outline: as §1
# ELK4 = target: T9, ELK4 (Homo sapiens, UniProt P28324-2 1-405); settings: protein: recombinant; tags: N-terminal GST; dsDNA, one strand shown
# T9 sequence: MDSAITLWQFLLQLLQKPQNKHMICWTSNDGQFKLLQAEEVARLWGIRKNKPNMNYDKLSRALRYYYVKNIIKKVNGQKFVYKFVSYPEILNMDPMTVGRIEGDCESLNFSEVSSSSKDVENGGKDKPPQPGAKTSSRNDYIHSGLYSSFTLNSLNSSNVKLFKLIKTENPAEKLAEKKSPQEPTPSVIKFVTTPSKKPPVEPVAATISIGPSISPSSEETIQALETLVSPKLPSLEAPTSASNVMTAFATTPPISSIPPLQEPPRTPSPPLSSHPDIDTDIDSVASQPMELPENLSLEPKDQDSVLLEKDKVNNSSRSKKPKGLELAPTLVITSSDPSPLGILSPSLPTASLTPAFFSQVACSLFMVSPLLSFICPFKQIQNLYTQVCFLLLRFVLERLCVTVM
# Outline: as §1
# ETV2 = target: T10, ETV2 (Homo sapiens, UniProt O00321 1-342); settings: protein: recombinant; tags: N-terminal GST; dsDNA, one strand shown
# T10 sequence: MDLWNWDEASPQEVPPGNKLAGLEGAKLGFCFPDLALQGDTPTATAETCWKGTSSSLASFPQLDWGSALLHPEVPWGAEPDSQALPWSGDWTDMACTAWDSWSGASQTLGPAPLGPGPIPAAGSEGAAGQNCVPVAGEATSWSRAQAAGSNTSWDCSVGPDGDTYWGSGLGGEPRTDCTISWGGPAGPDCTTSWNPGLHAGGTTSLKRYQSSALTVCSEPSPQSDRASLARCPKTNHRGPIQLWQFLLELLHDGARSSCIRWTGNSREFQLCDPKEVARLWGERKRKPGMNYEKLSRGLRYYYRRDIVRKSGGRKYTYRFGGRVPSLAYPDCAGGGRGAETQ
# Outline: as §1
# ELF3 = target: T11, ELF3 (Homo sapiens, UniProt P78545 1-371); settings: protein: recombinant; tags: N-terminal GST; dsDNA, one strand shown
# T11 sequence: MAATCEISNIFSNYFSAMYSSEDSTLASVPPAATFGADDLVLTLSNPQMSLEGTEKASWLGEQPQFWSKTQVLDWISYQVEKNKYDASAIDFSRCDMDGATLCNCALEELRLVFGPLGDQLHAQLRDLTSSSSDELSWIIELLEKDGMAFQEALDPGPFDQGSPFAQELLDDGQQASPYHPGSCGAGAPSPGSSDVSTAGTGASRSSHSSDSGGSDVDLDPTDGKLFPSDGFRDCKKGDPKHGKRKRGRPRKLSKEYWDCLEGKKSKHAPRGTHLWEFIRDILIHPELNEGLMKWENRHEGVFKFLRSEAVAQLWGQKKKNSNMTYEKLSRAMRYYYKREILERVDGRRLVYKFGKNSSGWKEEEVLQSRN
# Outline: as §1
# CRX = CRX (Homo sapiens, UniProt O43186 1-299); settings: protein: recombinant; tags: N-terminal GST; dsDNA, one strand shown
# CRX, sequence (O43186 whole entry): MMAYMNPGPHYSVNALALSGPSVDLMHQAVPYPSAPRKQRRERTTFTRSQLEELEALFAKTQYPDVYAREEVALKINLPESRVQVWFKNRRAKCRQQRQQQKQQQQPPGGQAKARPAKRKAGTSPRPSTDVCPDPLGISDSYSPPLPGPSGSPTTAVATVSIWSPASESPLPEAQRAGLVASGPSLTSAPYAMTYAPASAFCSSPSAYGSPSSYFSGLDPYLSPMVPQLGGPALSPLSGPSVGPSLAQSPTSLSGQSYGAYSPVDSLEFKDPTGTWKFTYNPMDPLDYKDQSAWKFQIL
# Outline: as §1
# ETV1 = ETV1 (Homo sapiens, UniProt P50549 1-477); settings: protein: recombinant; tags: N-terminal GST; dsDNA, one strand shown
# ETV1, sequence (P50549 whole entry): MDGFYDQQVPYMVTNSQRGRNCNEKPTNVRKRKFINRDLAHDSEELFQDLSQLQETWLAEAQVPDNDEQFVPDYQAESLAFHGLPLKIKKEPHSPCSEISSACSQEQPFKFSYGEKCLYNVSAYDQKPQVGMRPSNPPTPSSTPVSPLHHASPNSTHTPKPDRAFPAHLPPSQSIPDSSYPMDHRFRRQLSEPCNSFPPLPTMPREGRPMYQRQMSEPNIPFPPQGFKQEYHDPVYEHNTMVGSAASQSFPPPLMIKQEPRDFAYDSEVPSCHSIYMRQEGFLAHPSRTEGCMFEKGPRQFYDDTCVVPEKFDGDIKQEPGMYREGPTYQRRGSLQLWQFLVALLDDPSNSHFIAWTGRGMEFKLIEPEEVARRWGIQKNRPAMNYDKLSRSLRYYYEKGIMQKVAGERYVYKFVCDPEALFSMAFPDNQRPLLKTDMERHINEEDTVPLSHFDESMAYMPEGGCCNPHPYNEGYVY
# Outline: as §1
sequence,measurement,setting,value
TCTTGG,binding signal,FLI1,"1.44 fold enrichment (6-mer frequency, TF over GST control)"
same,binding signal,ELK1,"1.35 fold enrichment (6-mer frequency, TF over GST control)"
same,binding signal,GABPA,"1.52 fold enrichment (6-mer frequency, TF over GST control)"
same,binding signal,ERG,"1.38 fold enrichment (6-mer frequency, TF over GST control)"
same,binding signal,ELF1,"1.28 fold enrichment (6-mer frequency, TF over GST control)"
same,binding signal,EHF,"1.48 fold enrichment (6-mer frequency, TF over GST control)"
same,binding signal,SPI1,"1.35 fold enrichment (6-mer frequency, TF over GST control)"
same,binding signal,SPIB,"1.4 fold enrichment (6-mer frequency, TF over GST control)"
same,binding signal,ELK3,"1.4 fold enrichment (6-mer frequency, TF over GST control)"
same,binding signal,FEV,"1.3 fold enrichment (6-mer frequency, TF over GST control)"
same,binding signal,ETV5,"1.32 fold enrichment (6-mer frequency, TF over GST control)"
same,binding signal,HSF1,"1.39 fold enrichment (6-mer frequency, TF over GST control)"
same,binding signal,SPIC,"1.47 fold enrichment (6-mer frequency, TF over GST control)"
same,binding signal,ELF4,"1.39 fold enrichment (6-mer frequency, TF over GST control)"
same,binding signal,ELK4,"1.41 fold enrichment (6-mer frequency, TF over GST control)"
same,binding signal,ETV2,"1.22 fold enrichment (6-mer frequency, TF over GST control)"
same,binding signal,ELF3,"1.41 fold enrichment (6-mer frequency, TF over GST control)"
same,binding signal,CRX,"1.32 fold enrichment (6-mer frequency, TF over GST control)"
same,binding signal,ETV1,"1.23 fold enrichment (6-mer frequency, TF over GST control)"
